Rows were chosen to be rich in hits. Some 2.3% of all compounds tested hit in one or more screens of this group.
Tau fluor cs: counter-screen for tau fibril formation inhibitors; Potency, µM (titrated, usually from 57.7 µM); 280,000 compounds, 0.93% hits; tau K18 P301L Alexa594 fluorescence, heparin fibrillization; note: nearly all actives have a fitted effect of over 55% in size
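Human tau K18 P301L (15 uM unlabeled, 0.24 uM Alexa 594-labeled) in 100 mM sodium acetate pH 7 with 20 uM heparin, 6 hr at 37 C. ThT 30 uM added, 1 hr ambient; Alexa 594 FP and total fluorescence read at 555/632 nm.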
USP1-UAF1 inh: blocks the human USP1/UAF1 deubiquitinase complex | O94782 | recombinant USP1/UAF1, Ub-Rhodamine cleavage fluorescence | Potency, µM (titrated, usually from 57.1 µM), usual class: inhibitors | 390,000 compounds, 0.23% hits; note: nearly all actives have a fitted effect of over 60% in size
Target sequence (O94782 whole entry, looked up): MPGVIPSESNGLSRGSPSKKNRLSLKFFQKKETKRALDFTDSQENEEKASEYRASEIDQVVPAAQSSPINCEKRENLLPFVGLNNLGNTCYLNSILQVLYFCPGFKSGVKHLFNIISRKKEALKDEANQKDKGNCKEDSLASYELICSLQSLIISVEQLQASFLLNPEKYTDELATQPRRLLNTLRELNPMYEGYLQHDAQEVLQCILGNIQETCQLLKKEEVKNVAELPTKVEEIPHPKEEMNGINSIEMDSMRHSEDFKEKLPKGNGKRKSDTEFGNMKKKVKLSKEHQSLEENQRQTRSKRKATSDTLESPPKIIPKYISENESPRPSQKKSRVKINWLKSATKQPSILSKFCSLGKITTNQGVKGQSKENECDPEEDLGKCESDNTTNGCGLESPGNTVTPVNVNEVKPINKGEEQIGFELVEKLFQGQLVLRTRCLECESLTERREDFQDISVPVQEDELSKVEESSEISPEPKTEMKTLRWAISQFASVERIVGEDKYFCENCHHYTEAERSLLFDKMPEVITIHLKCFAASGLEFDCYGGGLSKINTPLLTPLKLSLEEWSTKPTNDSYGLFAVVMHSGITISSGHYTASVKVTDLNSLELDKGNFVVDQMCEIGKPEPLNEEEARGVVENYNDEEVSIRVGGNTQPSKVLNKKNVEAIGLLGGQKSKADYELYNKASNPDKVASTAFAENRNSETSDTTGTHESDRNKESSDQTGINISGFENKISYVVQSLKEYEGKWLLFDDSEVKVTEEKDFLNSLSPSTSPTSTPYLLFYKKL
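Step one: compound is pinned into 1nM USP1/UAF1 in HEPES pH 7.8 buffer with TCEP. Step two: 15 min room-temperature incubation. Step three: Ub-Rho (150nM final) starts cleavage, tracked by fluorescence over six one-minute reads.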
Coupling enz: coupling enzyme interference in Giardia aldolase counter-screen. coupling enzyme system counterscreen, AmpLite Red fluorescence. activity change, negative = inhibition, % at 58.2 µM, hits read low. 290,000 compounds, 0.67% hits. AID 2472; in the data active = activity change below about -30%
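Counterscreen lacking aldolase: glyceraldehyde-3-phosphate coupling-enzyme reagent preincubated 10 min at RT with compound (at 57.5 uM final), then substrate/coupling system with AmpLite Red added; fluorescence read at 525/598 nm after 20 min RT.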
Tau fibril FP: blocks human tau fibril formation measured by polarization; P10636; K18 P301L tau heparin fibrillization, Alexa594 FP, 6 h; Potency, µM (doses to about 57.7 µM), hits mostly inhibitors; 280,000 compounds, 0.39% hits; AID 1468; note: nearly all actives have a fitted effect of over 55% in size
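Steps: dispense K18 P301L tau (15 uM plus 0.24 uM Alexa 594 tracer, final) in pH 7 sodium acetate; add compound; add heparin (20 uM final); incubate 6 hr, 37 C; add ThT (30 uM final); after 1 hr ambient, read FP.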
Tau fibril ThT: inhibitors of human tau fibril formation, thioflavin T binding. 270,000 compounds, 2.1% hits. P10636. Potency, µM (titrated, usually from 57.4 µM), hits mostly inhibitors. recombinant tau K18 P301L (four-repeat tau fragment), heparin-induced fibrillization, ThT fluorescence; note: nearly all actives have a fitted effect of over 55% in size
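In this qHTS, human K18 P301L tau is incubated with compound and heparin for 6 hr at 37 C, and Thioflavin T fluorescence then reports fibril load.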
Of the large screens only hits and unclear results are named; the others gave an inactive call; [ ] = remark or other dose. Unless noted, calls come from the whole dose curve; as a rule, active = well fitted curve in the direction sought with a large enough effect; inconclusive = small, poorly fitted or top-dose-only effect, or another doubt; inactive = no such curve, though single readings can be large; an effect the other way counts as inactive or inconclusive.

COc1cccc(-c2nc(NCC3CCCO3)c3ccccc3n2)c1O (stereo not drawn)	Tau fluor cs 20µM[quencher], USP1-UAF1 inh inconclusive, Tau fibril ThT inconclusive
CC1(C)OCC(CSC2=C(SCC3COC(C)(C)O3)C(=O)c3ncccc3C2=O)O1 (stereo not drawn)	Tau fluor cs inconclusive, Coupling enz -87, Tau fibril FP 1.8µM, Tau fibril ThT 1µM (no result: USP1-UAF1 inh)
CC1CCc2cccc3c2N1c1cc(C#N)c(C#N)cc1O3 (stereo not drawn)	Tau fluor cs inconclusive, USP1-UAF1 inh 28.2µM, Tau fibril ThT inconclusive
COc1ccc(S(=O)(=O)Nc2cc3c(C(C)=O)c(C)oc3c3ccccc23)cc1	Tau fluor cs inconclusive
CN(C)c1ccc(Nc2nc(N)c([N+](=O)[O-])c(N3CCOCC3)n2)cc1	Tau fluor cs inconclusive, Tau fibril ThT 15.8µM
O=C(COc1ccccc1)OCc1csc(Nc2ccccc2)n1	Tau fluor cs inconclusive, Tau fibril ThT inconclusive
N#CC1=C2SCN(Cc3ccco3)CN2C(=O)CC1c1c(F)cccc1Cl (stereo not drawn)	USP1-UAF1 inh 13µM, Tau fibril FP inconclusive, Tau fibril ThT 7.1µM
COc1ccc(Cl)cc1NS(=O)(=O)c1ccc(OC)c(OC)c1	none
COc1ccc2nc(-c3ccccc3)[nH]c2c1	Coupling enz -32.4
O=C(OCc1csc(Nc2ccccc2)n1)c1ccc(Cl)cc1	Tau fluor cs 13µM[quencher], USP1-UAF1 inh inconclusive, Tau fibril FP inconclusive, Tau fibril ThT inconclusive
NC(=O)COC(=O)C12CC3CC(CC(O)(C3)C1)C2	none
COc1ccc(/C=C2\SC(=O)N(CCNC(=O)Cc3coc4cc(C)ccc34)C2=O)cc1OC	Tau fibril FP inconclusive, Tau fibril ThT 13µM
CC1=NOC(=O)/C1=C/c1ccc(-c2ccc(Cl)cc2)o1	Tau fluor cs inconclusive, Tau fibril ThT 17.8µM (no result: USP1-UAF1 inh)
COC(=O)c1ccc(C(=O)Nc2ccc(N)cc2N)cc1	Coupling enz -34, Tau fibril ThT 13µM
CCN1C(=O)[C@@H]2[C@H]3C(=CC[C@@H]2C1=O)C1(OCCCO1)[C@H]1O[C@@H]1[C@H]3O	Tau fluor cs inconclusive, Tau fibril FP inconclusive, Tau fibril ThT 2.8µM (no result: USP1-UAF1 inh)
Cc1ccccc1-c1cc2nc(-c3ccc([N+](=O)[O-])cc3)cc(=O)n2[nH]1	Tau fibril ThT inconclusive
CCOC(=O)c1cnc2ccc(OCC)cc2c1N1CCN(C)CC1	Coupling enz -39
OCCN1CC(O)C(O)C(O)C1CO (stereo not drawn)	none (no result: USP1-UAF1 inh)
O=C(Cn1ncc2c1-c1ccccc1OC2)N1CCc2ccccc21	none
CC1=NN(c2ccccc2)C(=O)/C1=C\C=C1/N(C)c2ccccc2C1(C)C	Tau fluor cs inconclusive, USP1-UAF1 inh inconclusive, Tau fibril FP inconclusive, Tau fibril ThT 2.2µM
N#CCc1nn2c3c(cnc2c1C#N)C(=O)CCC3	USP1-UAF1 inh inconclusive, Coupling enz -32
COc1cc(N/N=C/c2ccc(N(C)C)cc2)ncn1	Tau fluor cs inconclusive, Tau fibril ThT inconclusive
CCn1cc(C(=O)NCCc2ccc(OC)c(OC)c2)c(=O)c2cc(S(=O)(=O)N3CCC(C)CC3)ccc21	none (no result: Coupling enz)
CCOc1cccc(/C=N/NC(=S)Nc2ccccc2[N+](=O)[O-])c1O	Tau fluor cs inconclusive, Tau fibril FP inconclusive, Tau fibril ThT inconclusive
COc1ccc2c(c1)OC/C(=C\c1ccc(OC)c(O)c1)C2=O	Tau fluor cs inconclusive, Tau fibril ThT 4.5µM (no result: USP1-UAF1 inh)
C=CCN(C)CCCCCCOc1ccc(C(=O)c2ccc(Br)cc2)c(F)c1	none (no result: Tau fluor cs, USP1-UAF1 inh, Tau fibril FP, Tau fibril ThT)
NC(=O)C1CCN(C2=C(NS(=O)(=O)c3ccc(Cl)cc3)C(=O)c3ccccc3C2=O)CC1	Tau fluor cs inconclusive, USP1-UAF1 inh inconclusive, Coupling enz -30.2, Tau fibril FP inconclusive, Tau fibril ThT 15.8µM
O=C(Nc1cccc(-c2nc3ccccc3s2)c1)c1cccs1	Tau fluor cs inconclusive, Tau fibril FP 22.4µM, Tau fibril ThT inconclusive
CS(=O)(=O)N(CC(=O)N/N=C/c1cc([N+](=O)[O-])ccc1Cl)c1ccccc1	Tau fibril FP inconclusive
CCCC(=O)NC(=S)N1CCN(c2ccc([N+](=O)[O-])cc2)CC1	Coupling enz -32, Tau fibril ThT inconclusive
Cc1ccc(N2C(=O)CS(=O)(=O)C23C(=O)Nc2ccccc23)cc1C (stereo not drawn)	none (no result: Coupling enz)
O=C(Nc1ccc(OCc2cc(=O)n3c4c(sc3n2)CCCC4)cc1)c1ccccc1	Tau fibril ThT inconclusive (no result: Coupling enz)
CC(=O)c1ccc(NC(=O)COC(=O)c2ccccc2N=Nc2ccc(N(C)C)cc2)cc1	none
COc1cc(/C=N/NC(=O)c2sc3ccccc3c2Cl)ccc1OC(=O)c1ccc([N+](=O)[O-])cc1	Tau fluor cs inconclusive, Tau fibril ThT 1.26µM
